In paper PMC5540273 (PLoS ONE, 2017):

System: ULK1
Conditions: concentration: 1 μM,replicates: in singlicate; n = 1
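Further: KINOMEscan kinase panel screen.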

Structure (SMILES) | %Inh [%]
CS(=O)(=O)Nc1ccc(-c2ccnc3[nH]ccc23)cc1 [GSK993273] | 64
O=C(NCC1CC1)c1ccc(-c2cc(C(=O)NC3CC3)ccc2F)cc1 [GW810445] | 1
Cc1cccc2c(-c3ccncc3)c(-c3ccc(F)cc3)nn12.Cl [GW461487] | 0
Cn1ccc2ncnc(Oc3ccc(NC(=O)Nc4cnn(C(C)(C)C)c4)c(Cl)c3)c21 | 0
Cn1cc(-c2cccc3c(N)c(C(N)=O)nnc23)cn1 | 23
C[C@@H]1CCN(C(=O)N2CCCC2)C[C@@H]1N(C)c1ncnc2[nH]ccc12 | 36
Cl.Nc1n[nH]c2cc(-c3ccccn3)ccc12 [GSK2189892] | 50
Cl.c1ccc(Oc2ccc(Nc3ccnc4cc(-c5ccc(CN6CCNCC6)o5)ccc34)cc2)nc1 [GW567142] | 0
CCNCC(Cc1ccccc1)NC(=O)c1cc(Br)c(-c2ccnc3[nH]ccc23)s1.Cl.Cl (centres unmarked) [GSK1383280] | 0
Cc1ccc(Nc2ccnc(Nc3ccc4c(c3)CS(=O)(=O)C4)n2)cc1O.Cl [GW579362] | 55
COc1cccc(C2=C(Nc3cccc(Cl)c3)C(=O)NC2=O)c1 [SB-341556] | 42
CCN1CCN(CCCC(=O)Nc2n[nH]c3nc(-c4ccc(O)cc4)c(Br)cc23)CC1 [SB-731579] | 0
CSc1nccc(-c2c(-c3ccc(F)cc3)ncn2CCCN2CCOCC2)n1.Cl [SB-217146] | 12
COc1cc2nccc(Nc3ccc(Oc4ccccc4)cc3)c2cc1OC.Cl [GI261656] | 0
CS(=O)c1ccc(-c2coc3ccc(-c4n[nH]c(=O)o4)cc23)cc1 (centres unmarked) | 35
Cn1ccc2ncnc(Oc3ccc(NC(=O)Nc4ccnc(C(F)(F)F)c4)c(Cl)c3)c21 | 0
CN1CCN(CCCNc2nccc(-c3c(-c4ccc(F)cc4)nn4cc(C(N)=O)ccc34)n2)CC1 [GW622475] | 8
O=C(NOCC1CC1)c1cc(Br)c(F)c(F)c1Nc1ccc(I)cc1Cl | 0
COc1cccc(CNC(=O)NC2CCN(c3ccnc(Nc4cc(OC)c(OC)c(OC)c4)n3)C2)c1 (centres unmarked) [GSK1379765] | 0

Structure (SMILES) | %Inh [%]
COc1cc(Nc2nccc(N3CCC(NC(=O)c4cccc(C#N)c4)C3)n2)cc(OC)c1OC (centres unmarked) [GSK1379751] | 12
COC(=O)c1cccc(NC(=O)NC2CCN(c3ccnc(NCc4ccc(F)cc4)n3)CC2)c1 [GSK1379860] | 20
Cn1ccc2ncnc(Oc3ccc(NC(=O)Nc4cc(C(C)(C)C)on4)c(Cl)c3)c21 | 8
O=C1NCCc2[nH]c(-c3ccncc3)cc21 | 25
Nc1nccc(-c2ccc3c(N)n[nH]c3c2)n1 [GSK1034945] | 41
CC(=O)Nc1ccc(-c2cc3ncnc(SCC(=O)O)c3s2)cc1 | 10
NC(=O)c1ccc(-c2cc3ncnc(SCC(=O)O)c3s2)cc1 | 0
Cc1cccc(-c2nc(Nc3ccncc3)c3sccc3n2)n1 [GW869641] | 43
Cn1ccc2ncnc(Oc3ccc(NC(=O)Nc4cncc(C(F)(F)F)c4)c(Cl)c3)c21 | 0
OCCn1cc(-c2cnc3nnn(Cc4ccc5ncccc5c4)c3n2)cn1 | 0
C[C@@H]1CNc2c(sc3ccc4nc(-c5ccc(O)cc5)ccc4c23)C(=O)N1 | 38
FC(F)(F)c1cc(Br)cc(Nc2nccc(-c3cnn4ncccc34)n2)c1 [GW810578] | 21
NC(=O)Nc1sc(-c2ccc(F)cc2)cc1C(N)=O [GW789449] | 32
c1ccc(Oc2ccc(Nc3ccnc4ccc(-c5ccccn5)cc34)cc2)cc1 [GW407034] | 49
CCn1c(-c2nonc2N)nc2cncc(CNC3CCNCC3)c21.Cl [SB-747651] | 17
CN(c1ccccc1CNc1nc(Nc2ccc3c(c2)CC(=O)N3)ncc1C(F)(F)F)S(C)(=O)=O | 71
Cc1ccc(C(=O)Nc2ccc(Oc3ccc4nc(NC(=O)C5CC5)cn4c3)c(F)c2)c(=O)n1-c1ccccc1 | 0
C[C@@H](Oc1cc(-n2cnc3ccc(-c4ccncc4)cc32)sc1C(N)=O)c1ccccc1Cl [GSK483724] | 6

System: ULK2
Conditions: concentration: 1 μM,replicates: in singlicate; n = 1

Structure (SMILES) | %Inh [%]
CS(=O)(=O)Nc1ccc(-c2ccnc3[nH]ccc23)cc1 [GSK993273] | 10
O=C(NCC1CC1)c1ccc(-c2cc(C(=O)NC3CC3)ccc2F)cc1 [GW810445] | 0
Cc1cccc2c(-c3ccncc3)c(-c3ccc(F)cc3)nn12.Cl [GW461487] | 0
Cn1ccc2ncnc(Oc3ccc(NC(=O)Nc4cnn(C(C)(C)C)c4)c(Cl)c3)c21 | 7
Cn1cc(-c2cccc3c(N)c(C(N)=O)nnc23)cn1 | 14
C[C@@H]1CCN(C(=O)N2CCCC2)C[C@@H]1N(C)c1ncnc2[nH]ccc12 | 46
Cl.Nc1n[nH]c2cc(-c3ccccn3)ccc12 [GSK2189892] | 47
Cl.c1ccc(Oc2ccc(Nc3ccnc4cc(-c5ccc(CN6CCNCC6)o5)ccc34)cc2)nc1 [GW567142] | 16
CCNCC(Cc1ccccc1)NC(=O)c1cc(Br)c(-c2ccnc3[nH]ccc23)s1.Cl.Cl (centres unmarked) [GSK1383280] | 0
Cc1ccc(Nc2ccnc(Nc3ccc4c(c3)CS(=O)(=O)C4)n2)cc1O.Cl [GW579362] | 2
COc1cccc(C2=C(Nc3cccc(Cl)c3)C(=O)NC2=O)c1 [SB-341556] | 7
CCN1CCN(CCCC(=O)Nc2n[nH]c3nc(-c4ccc(O)cc4)c(Br)cc23)CC1 [SB-731579] | 0
CSc1nccc(-c2c(-c3ccc(F)cc3)ncn2CCCN2CCOCC2)n1.Cl [SB-217146] | 36
COc1cc2nccc(Nc3ccc(Oc4ccccc4)cc3)c2cc1OC.Cl [GI261656] | 0
CS(=O)c1ccc(-c2coc3ccc(-c4n[nH]c(=O)o4)cc23)cc1 (centres unmarked) | 0
Cn1ccc2ncnc(Oc3ccc(NC(=O)Nc4ccnc(C(F)(F)F)c4)c(Cl)c3)c21 | 0
CN1CCN(CCCNc2nccc(-c3c(-c4ccc(F)cc4)nn4cc(C(N)=O)ccc34)n2)CC1 [GW622475] | 0
O=C(NOCC1CC1)c1cc(Br)c(F)c(F)c1Nc1ccc(I)cc1Cl | 0
COc1cccc(CNC(=O)NC2CCN(c3ccnc(Nc4cc(OC)c(OC)c(OC)c4)n3)C2)c1 (centres unmarked) [GSK1379765] | 0

Structure (SMILES) | %Inh [%]
COc1cc(Nc2nccc(N3CCC(NC(=O)c4cccc(C#N)c4)C3)n2)cc(OC)c1OC (centres unmarked) [GSK1379751] | 0
COC(=O)c1cccc(NC(=O)NC2CCN(c3ccnc(NCc4ccc(F)cc4)n3)CC2)c1 [GSK1379860] | 0
Cn1ccc2ncnc(Oc3ccc(NC(=O)Nc4cc(C(C)(C)C)on4)c(Cl)c3)c21 | 11
O=C1NCCc2[nH]c(-c3ccncc3)cc21 | 32
Nc1nccc(-c2ccc3c(N)n[nH]c3c2)n1 [GSK1034945] | 13
CC(=O)Nc1ccc(-c2cc3ncnc(SCC(=O)O)c3s2)cc1 | 13
NC(=O)c1ccc(-c2cc3ncnc(SCC(=O)O)c3s2)cc1 | 0
Cc1cccc(-c2nc(Nc3ccncc3)c3sccc3n2)n1 [GW869641] | 29
Cn1ccc2ncnc(Oc3ccc(NC(=O)Nc4cncc(C(F)(F)F)c4)c(Cl)c3)c21 | 0
OCCn1cc(-c2cnc3nnn(Cc4ccc5ncccc5c4)c3n2)cn1 | 0
C[C@@H]1CNc2c(sc3ccc4nc(-c5ccc(O)cc5)ccc4c23)C(=O)N1 | 63
FC(F)(F)c1cc(Br)cc(Nc2nccc(-c3cnn4ncccc34)n2)c1 [GW810578] | 20
NC(=O)Nc1sc(-c2ccc(F)cc2)cc1C(N)=O [GW789449] | 40
c1ccc(Oc2ccc(Nc3ccnc4ccc(-c5ccccn5)cc34)cc2)cc1 [GW407034] | 0
CCn1c(-c2nonc2N)nc2cncc(CNC3CCNCC3)c21.Cl [SB-747651] | 0
CN(c1ccccc1CNc1nc(Nc2ccc3c(c2)CC(=O)N3)ncc1C(F)(F)F)S(C)(=O)=O | 69
Cc1ccc(C(=O)Nc2ccc(Oc3ccc4nc(NC(=O)C5CC5)cn4c3)c(F)c2)c(=O)n1-c1ccccc1 | 0
C[C@@H](Oc1cc(-n2cnc3ccc(-c4ccncc4)cc32)sc1C(N)=O)c1ccccc1Cl [GSK483724] | 0
